Six1-Eya2 inh: Six1/Eya2 interaction inhibition; Q15475+O00167; AlphaScreen GST-Six1/His-Eya2 binding, biochemical; hits give low values; activity change, % (concentration not given with the values); 360,000 compounds, 0.56% hits; in the data active = activity change below about -65%; inconclusive = mostly about -30% to -63%
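AlphaScreen luminescence read after one hour at 37 °C in darkness. Pin-transferred compounds met GST-Six1 and His-Eya2 protein (5X stock 250 nM/500 nM) plus glutathione donor and Ni-chelate acceptor beads (5X, 50 ug/mL).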
KDM4E inh: inhibitors of human JMJD2E histone demethylase; B2RXH2; JMJD2E catalytic domain, FDH-coupled NADH fluorescence (FDH is formaldehyde dehydrogenase); Potency, µM (top dose mostly 57.1 µM), most hits filed as inhibitors; 230,000 compounds, 1.6% hits; active = well fitted inhibition curve with a large enough effect, not every such curve was filed as active; inconclusive = small, poorly fitted or top-dose-only effect, or another doubt; inactive = no such curve, though single readings can be large or run the other way; also: nearly all actives have a fitted effect of over 50% in size
L3MBTL1 inh-1: L3MBTL1 (human) inhibition; Q9Y468; AlphaScreen L3MBTL1–H3K9me1 peptide binding; Potency, µM (highest dose often 57.1 µM), actives largely listed as inhibitors; 230,000 compounds, 0.66% hits; also: nearly all actives have a fitted effect of over 60% in size
Target sequence (Q9Y468 whole entry, looked up): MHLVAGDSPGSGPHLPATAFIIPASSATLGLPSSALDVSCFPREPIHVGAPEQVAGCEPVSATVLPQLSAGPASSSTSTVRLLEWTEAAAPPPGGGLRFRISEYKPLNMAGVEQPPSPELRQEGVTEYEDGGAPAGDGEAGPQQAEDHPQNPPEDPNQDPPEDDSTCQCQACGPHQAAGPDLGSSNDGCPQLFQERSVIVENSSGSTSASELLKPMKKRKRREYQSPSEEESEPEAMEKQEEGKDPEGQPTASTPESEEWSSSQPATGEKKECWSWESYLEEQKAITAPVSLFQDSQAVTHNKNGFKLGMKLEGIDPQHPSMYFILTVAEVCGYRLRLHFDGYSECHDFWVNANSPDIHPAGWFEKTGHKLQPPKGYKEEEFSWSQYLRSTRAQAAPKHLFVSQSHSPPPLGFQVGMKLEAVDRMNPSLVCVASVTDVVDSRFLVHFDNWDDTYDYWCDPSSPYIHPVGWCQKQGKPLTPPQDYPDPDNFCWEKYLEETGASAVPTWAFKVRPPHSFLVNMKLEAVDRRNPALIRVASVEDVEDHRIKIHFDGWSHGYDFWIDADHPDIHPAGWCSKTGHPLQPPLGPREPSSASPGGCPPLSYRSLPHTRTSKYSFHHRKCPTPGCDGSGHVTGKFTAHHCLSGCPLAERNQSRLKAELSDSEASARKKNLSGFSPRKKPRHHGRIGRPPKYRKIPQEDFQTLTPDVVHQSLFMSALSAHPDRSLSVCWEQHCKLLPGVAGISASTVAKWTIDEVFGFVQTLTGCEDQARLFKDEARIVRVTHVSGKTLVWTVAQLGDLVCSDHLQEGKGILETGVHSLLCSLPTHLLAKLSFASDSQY
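L3MBTL1 (50 nM) pre-complexed 30 min with biotinylated H3(1-15)K9me1 peptide (75 nM), then compounds added for 30 min at room temperature; AlphaScreen streptavidin donor/nickel chelate acceptor beads (10 ug/mL final) read after 30 min dark incubation.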
CtBP-E1A blk: inhibitors of CtBP/E1A interaction; activity change, % (concentration not given with the values); AlphaScreen GST-E1A/His-CtBP binding, 1536-well; hits give low values; 340,000 compounds, 0.49% hits; AID 651724; in the data active = activity change below about -65%; inconclusive = mostly about -30% to -63%
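GST-E1A and His-tagged CtBP (125 nM each as 5X stock) were preincubated with pin-transferred compound for 2 h at 37 °C in the dark, then glutathione donor and nickel acceptor beads were added for 1 h before AlphaScreen reading.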
L3MBTL1 inh-2: L3MBTL1 binding inhibition validated; L3MBTL1 methyl-lysine binding inhibition, biochemical qHTS; shares compounds with L3MBTL1 inh-1; 500 compounds, 91% hits; Potency, µM, hits mostly inhibitors; also: nearly all actives have a fitted effect of over 70% in size
L3MBTL1 ctr: counter-screen for L3MBTL1 inhibitors: AlphaScreen signal interference | shares compounds with L3MBTL1 inh-1 | AlphaScreen counterscreen, signal inhibition | Potency, µM (titrated, usually from 57.1 µM), most hits filed as inhibitors | 500 tested, under 10 active
Numbers stand for hits; - = inactive; ? = inconclusive; . = not tested or not shown. This excerpt belongs to a sample that is enriched for hits. Unless noted, calls follow the shape of the dose curve; as a rule, active = well fitted curve in the direction sought with a large enough effect; inconclusive = small, poorly fitted or top-dose-only effect, or another doubt; inactive = no such curve, though single readings can be large; an effect the other way counts as inactive or inconclusive.

SMILES	Six1-Eya2 inh	KDM4E inh	L3MBTL1 inh-1	CtBP-E1A blk	L3MBTL1 inh-2	L3MBTL1 ctr
O=C(N/N=C\c1c(O)ccc2ccccc12)c1cncc(Br)c1	?	.	-	?	.	.
CN1CCN(Cc2ccc(OCc3ccccc3)cc2)CC1	-	-	-	-	.	.
O=c1/c(=C\c2cc([N+](=O)[O-])cc([N+](=O)[O-])c2O)sc2nc3ccccc3n12	-	?	.	-	.	.
O=C1N/C(=C/c2cccn2-c2ccc(F)cc2)C(=O)N1Cc1ccccc1F	-	-	-	-	.	.
Cc1c(C(=O)OCc2ccccc2)[nH]c2c1C(=O)CC(c1ccco1)C2 (stereo not drawn)	-	-	25.1µM	-	15	-
CCOC(=O)C1(CC2CC2)CCN(Cc2cnc(-c3ccc(OC)cc3)nc2)CC1	-	-	-	.	.	.
Cc1oc(-c2ccc(F)cc2)cc1-c1nn2c(-c3ccoc3C)nnc2s1	-	-	17.8µM	-	5.97	-
COC(=O)c1ccc(C(NC(=O)OCc2ccccc2)/C(=C/[C@@H](C)C(=O)NCCF)c2cccnc2)cc1 (stereo partly drawn)	.	-	.	.	.	.
COc1ccc(Sc2ccc(/C=C3\C(=O)NN(c4ccccc4)C3=O)o2)cc1	-	-	28µM	-	21	?
CN1CCN(C(c2ccccc2)c2ccc(Cl)cc2)CC1 (stereo not drawn)	-	.	-	-	.	.
O=C(O)c1ccc2c3n(nc2c1)-c1ccc(Cl)cc1CO3	-	.	5.01µM	-	21.2	-
CCCCCCSc1cccc(-c2nc3ccc(C)cn3c2NC2CCCCC2)c1	-	.	-	-	.	.
O=C(Nc1cccc(C(=O)N2CCOCC2)c1)c1ncn[nH]1	?	-	28µM	-	21	?
Cc1ccc(-c2[nH]c3ccccc3c2SCCNC(=O)c2ccc(S(=O)(=O)N3CCOCC3)cc2)cc1	-	-	-	-	.	.
COc1cc(/C=C/[N+](=O)[O-])ccc1OCc1cccc(C(=O)O)c1	-76	?	28µM	-	?	-
C[C@H](NC(=O)c1cc2c(cn1)[nH]c1ccccc12)C(=O)O	-	.	.	-	.	.
COc1cnc(-c2ccccn2)nc1Oc1ccccc1	?	-	31.6µM	-66.6	21.2	-
O=C1NC(=Nc2ccc(Cl)cc2)/C(=C/c2ccco2)S1	-	?	25µM	-	8.4	-
Nc1c(C(=O)OCC(=O)Nc2cccc([N+](=O)[O-])c2)[nH]c(=O)[nH]c1=O	?	.	31.6µM	-	23.8	-
Cc1c(C(=O)OCCOC(C)C)[nH]c2c1C(=O)CC(c1ccco1)C2 (stereo not drawn)	-	-	25.1µM	-	23.8	-
Cc1cc(-n2c(SCC(=O)Nc3ccc(Br)cc3)nc3n[nH]c(C)c3c2=N)ccc1Cl	-	.	.	-	.	.
O=C(O)c1ccc2[nH]c3c(c2c1)CSCC3	-	-	32µM	-	13	-
Cc1ccc(NC(=O)CN2C(=O)N/C(=C/c3cc(C)n(-c4ccc(C(=O)O)cc4)c3C)C2=O)cc1	-	?	.	-	.	.
CC[C@](C)(CN(C)C)OC(=O)c1ccccc1	.	-	.	.	.	.
O=C(O)CC/C(=C\c1cccc(NC(=O)c2ccccc2Cl)c1)c1nc2ccccc2s1	-	?	35µM	-	?	-
SMILES	Six1-Eya2 inh	KDM4E inh	L3MBTL1 inh-1	CtBP-E1A blk	L3MBTL1 inh-2	L3MBTL1 ctr
Cc1ccc(C(CCN(Cc2ccccc2)C(=O)c2ccco2)c2ccco2)cc1 (stereo not drawn)	-	-	25.1µM	-	21.2	-
CC(N)c1csc(Nc2nncc3ccccc23)n1 (stereo not drawn)	-	.	.	-	.	.
CCS(=O)(=O)N1Cc2ccccc2CC1C(=O)Nc1nnc(SCc2ccc(C#N)cc2)s1 (stereo not drawn)	-	?	18µM	-	3.4	-
O=C(O)c1cc(C(=O)O)cc(-c2ccc(/C=c3/sc4nc5ccccc5n4c3=O)o2)c1	?	12.6µM	1.78µM	-	3.36	-
CCCC[N+](C)(C)CCC(=O)NC(C)(C)CS(=O)(=O)[O-]	-	-	20µM	-	21.2	-
COc1cccc(=O)c2c(C)n(-c3ccc(C(=O)O)cc3)c(C)c12	?	?	25µM	-	21	-
CC(C)CCC(CCN1CCCC1)c1ccc2c(c1)OCO2 (stereo not drawn)	-	?	28µM	-	21	-
O=C(/C=C/c1ccco1)N(c1ccccn1)c1ccccn1	?	?	4µM	-	2.7	-
O=C(O)c1ccc2c3c(cccc13)C(=O)N(c1ccccc1)C2=O	-	?	12.6µM	-	2.67	-
COc1ccc2c(c1)O[C@@H](c1ccc3c(c1)OCO3)[C@H](OC(=O)NS(=O)(=O)c1ccc(F)cc1)C2=O	.	-	.	.	.	.
Cc1nc2ccccn2c1C(=O)NNC(=S)Nc1ccc(Cl)cc1	-	-	-	-	.	.
OC[C@H]1O[C@@H](n2cnc3c(Nc4ccccc4)ncnc32)[C@H](O)[C@H]1O	.	-	.	.	.	.
COc1cc2cccc(OC)c(=O)c2c(O)c1OC	-	-	-	-	.	.
CC(=O)Oc1cc2cccc(OC(C)=O)c(=O)c2c(OC(C)=O)c1OC(C)=O	?	11.2µM	0.355µM	-	1.5	-
CC(=O)c1ccc(NC(=O)CC2Nc3cccc4cccc(c34)NC2=O)cc1 (stereo not drawn)	-	?	3.55µM	.	26.7	?
O=C1C2C3C=CC(CC3)C2C(=O)N1c1nccs1 (stereo not drawn)	?	-	25.1µM	-	26.7	-
CN(Cc1cc(Br)cc(Br)c1N)C1CCCCC1	.	-	.	.	.	.
COc1ccc2[nH]c(=O)cc(C(=O)O)c2c1	-	?	22µM	-	3.4	-
O=c1nc(/C=C/c2ccc(O)c(O)c2)oc2ccccc12	-	12.6µM	28.2µM	-	1.89	-
O=c1cc(-c2ccccc2Cl)c2c([nH]1)CCC2	-	-	28µM	-	?	-
C=CCn1c(C)cc(C(=O)Cn2ncc(Cl)c(Cl)c2=O)c1C	-	-	14µM	-	?	-
C/C(=N\NC(=O)CC#N)c1ccc(Oc2ccccc2)cc1	-	-	.	.	.	.
CCC1=C(OC(=O)N(CC)CC)N2C(=O)OC(=NCC3CC3)[C@]2(Cc2ccccc2)[C@H]2C1=CC[C@H]1C(=O)NC(=O)[C@H]12	-	-	.	.	.	.
COc1ccccc1C(=O)N=Nc1c(O)[nH]c2ccc([N+](=O)[O-])cc12	?	-	-	.	.	.
O=C(CSc1nnc(-c2ccc(C(F)(F)F)cn2)o1)Nc1ccccc1Cl	-84.0	-	31.6µM	?	21.2	-
CCc1nc2ccc(C(=O)NCCc3ccc(OC)c(OC)c3)cc2nc1CC	-	.	.	-	.	.
O=C(Nc1cccc(C(F)(F)F)c1)c1ccc2sc([C@@H]3O[C@H](CO)[C@H](O)[C@H](O)[C@H]3O)nc2c1	-	.	.	-	.	.
